About 5,800 (1.8%) of roughly 330,000 compounds were called active. The full list was thinned out, with actives kept by preference. Unmarked numbers belong to inactive results. Rule as the data show it: active = inhibition mostly above about 38% (no sharp cut-off); inactive = mostly below about 40%.

For the experiment, the target named is Orexin/Hypocretin receptor type 1 (Homo sapiens) (UniProt O43613). The experiment in a line: antagonists of human orexin 1 receptor (OX1R) (AID 485270).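 Also: 0% = agonist challenge alone and 100% = reference antagonist.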 Particulars: OX1R-expressing cells, FRET antagonist read-out; at 6.6 µM; active compounds read high.
Sequence of Orexin/Hypocretin receptor type 1 (Homo sapiens) (O43613 whole entry, looked up): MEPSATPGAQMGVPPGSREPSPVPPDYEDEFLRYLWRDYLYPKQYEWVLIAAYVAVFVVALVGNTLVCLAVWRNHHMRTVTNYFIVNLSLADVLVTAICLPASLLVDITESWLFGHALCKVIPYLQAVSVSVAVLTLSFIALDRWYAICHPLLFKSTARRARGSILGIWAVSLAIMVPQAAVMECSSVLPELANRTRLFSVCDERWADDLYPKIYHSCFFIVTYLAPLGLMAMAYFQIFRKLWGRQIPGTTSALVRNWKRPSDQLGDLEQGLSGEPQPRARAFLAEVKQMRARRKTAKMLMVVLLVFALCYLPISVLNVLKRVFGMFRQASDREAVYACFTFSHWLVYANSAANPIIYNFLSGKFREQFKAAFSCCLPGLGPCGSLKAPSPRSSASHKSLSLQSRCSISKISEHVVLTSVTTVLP
For `CCCCNC(=O)C(C)N(CCN(C)C)C(=O)CCCN1C(=O)NC(c2ccc(Cl)cc2)C(C(=O)OCc2ccccc2)=C1C` (configuration not stated), the inhibition was 13.9%.

Consider `Cc1[nH]n(-c2ccccc2)c(=O)c1/C=N/NC(=O)c1ccoc1C`, for which the inhibition was 17.4%.

Regarding `Cc1ccc(-c2c[n+](=O)c3c(n2[O-])CCC3)cc1`, the inhibition was 17.4%.

As to `CCOc1ccc(N(CC(=O)NCc2ccc(OC)cc2)S(=O)(=O)c2c(C)noc2C)cc1`, the inhibition was 0.77%.

With `C[C@H](CO)N1C[C@H](C)[C@@H](CN(C)S(=O)(=O)c2ccc(F)cc2)Oc2c(NC(=O)Nc3ccccc3)cccc2C1=O`, the inhibition was 3.72%.

With `CCCCOc1ccc(C(=O)NCC(=O)OCC(=O)c2c(N)n(C)c(=O)n(C)c2=O)cc1`, the inhibition was 4.34%.

`CC(NC(=O)c1ccccc1C(=O)O)c1ccc(-n2ccnc2)cc1` (configuration not stated): the inhibition was 14.7%.

For `CC(C)N(C(=O)[C@H]1C[C@H](CC(=O)NCCC2=CCCCC2)C(=O)N2CCc3c([nH]c4cc(CCC(=O)N(C)C)ccc34)[C@]12C)C(C)C`, the inhibition is 10.8%.

Turning to `Cc1ccc(NC(=O)c2cc3ccccc3o2)cc1`, the inhibition is 4.2%.

For the compound `CC1(C)C/C(=N/Nc2ccc([N+](=O)[O-])cc2[N+](=O)[O-])C(C)(C)O1`, the inhibition was 7.54%.

Take `Cc1cccn2c(=O)c3cc(C(=O)NCC4CCCO4)c(=N)n(Cc4ccc(F)cc4)c3nc12` (configuration not stated): the inhibition was 41.5%.

For the compound `CC1CCCN(C(=O)CN2C(=O)c3ccccc3S2(=O)=O)C1` (configuration not stated), the inhibition is 1.18%.

On to `CC[C@]12c3[nH]c4cc(CCC(=O)N(C)C)ccc4c3CCN1C(=O)[C@@H](CC(=O)NCCCN(C)C)C[C@@H]2C(=O)N1CCN(C(=O)c2ccco2)CC1`, for which the inhibition was -2.47%.

As for `Cc1cnc(NC(=O)c2ccccn2)s1`, the inhibition was 14.3%.

Consider `O=C(Nc1nnc(C2=COCCO2)o1)c1ccc([N+](=O)[O-])s1`, for which the inhibition is 88.5% (active).

`COc1cccc(CC2(CO)CCCN(CC3=Cc4cc(OC)ccc4OC3)C2)c1` (configuration not stated): the inhibition is 25.7%.

Regarding `COc1ccc(OC)c2sc(NC(=O)C3COc4ccccc4O3)nc12` (configuration not stated), the inhibition is 14.5%.

As for `Cc1ccc(NC(=O)CSc2nnc(CNC(=O)c3ccccc3F)o2)cc1Cl`, the inhibition was 13.1%.

In the case of `COc1cccc(NC(=O)CN(C)C(=O)Cc2ccc(Cl)cc2Cl)c1`, the inhibition was 17.8%.

For the compound `O=[N+]([O-])c1ncc(Br)cc1Nc1ccccc1`, the inhibition was 54.1% (active).

Consider `Cc1ccc(C(=O)N2CCN(C(=O)N3CCOCC3)CC2)cc1`, for which the inhibition is 5.22%.

With `CCOC(=O)C(C)Oc1cccc2c(=O)n(CC(=O)NCCc3ccc(OC)c(OC)c3)ccc12` (configuration not stated), the inhibition is 37% (active).

In the case of `COc1ccccc1C(=O)NCC(=O)OCC(=O)NNC(=O)c1ccc(Br)cc1`, the inhibition is 2.31%.

With `O=C(CC(n1cncn1)C(Cl)(Cl)Cl)c1ccc([N+](=O)[O-])cc1` (configuration not stated), the inhibition is 24.6%.

Turning to `O=C1N[C@@H](c2ccccc2)COC(=O)[C@H](Cc2ccc(F)cc2)C/C=C\C[C@@H]1CC(=O)N(CCO)Cc1ccccc1`, the inhibition was 13.5%.

`Cc1cc(-c2ccc(C)c(S(=O)(=O)NC(C)Cc3ccco3)c2)on1` (configuration not stated): the inhibition is 46% (active).

With `CC(C)C(NC(=O)c1c(F)cccc1F)C(=O)NNC(=O)c1ccccc1` (configuration not stated), the inhibition is 2.8%.

As to `O=C(c1cnccn1)N1CCN(S(=O)(=O)c2cccc(Cl)c2)CC1`, the inhibition was 4.72%.

As to `COc1ccc([N+](=O)[O-])cc1NC(=O)CCc1ccccc1`, the inhibition was 28.9%.

As for `Cc1c(NC(=O)C(C)Oc2cccc(Cl)c2)c(=O)n(-c2ccccc2)n1C` (configuration not stated), the inhibition was 16%.

For the compound `Cc1ccc2occ(/C=N/NC(=O)c3ccccc3C)c(=O)c2c1`, the inhibition is 11.9%.

Take `COc1ccccc1NC(=O)C1CCCN1S(=O)(=O)c1ccc(Cl)cc1` (configuration not stated): the inhibition was 62.4% (active).

Take `O=C(Nc1cc(S(=O)(=O)N2CCOCC2)ccc1N1CCOCC1)c1c(F)cccc1Cl`: the inhibition was 8.73%.

On to `Cc1cc(C(=O)NC2CCCc3c2cnn3-c2cccc(C)c2C)c(C)o1` (configuration not stated), for which the inhibition is 81% (active).

On to `COc1ccc(OC)c(NC(=O)CN(C)CCOc2ccc(Br)cc2)c1`, for which the inhibition is 38.8% (active).

For the compound `O=C(OCC(=O)N1CCN(c2ccccc2)CC1)c1ccc([N+](=O)[O-])s1`, the inhibition was 42.6% (active).

For the compound `Oc1ccc(N=Cc2sc3ccccc3c2Cl)cc1`, the inhibition is 36.6%.

Turning to `COc1ccc(S(=O)(=O)N(C)C[C@H]2Oc3c(NC(=O)Nc4ccc5c(c4)OCO5)cccc3C(=O)N([C@H](C)CO)C[C@@H]2C)cc1`, the inhibition was 6.37%.

Consider `Cc1ccc(C)c(NC(=O)COC(=O)c2nn(C)c(=O)c3ccccc23)c1`, for which the inhibition was 4.64%.

As to `CC[C@@H](C)[C@@H]1CN([C@@H](C)CN2CCC[C@H]2CN2C(N)=NC[C@H]2C(C)C)C(=N)N1CCc1ccc(Cl)c(Cl)c1`, the inhibition was -3.86%.

For the compound `CCCCNc1c(-c2ccc(OC)c(Sc3ccc(OC)cc3)c2)nc2ccc(Cl)cn12`, the inhibition was 13.3%.

With `Cc1cccc(NC(=O)NC(=S)NC(=O)c2ccccc2)c1`, the inhibition was 39.1%.

On to `CCC(C(=O)NCc1ccc(OC)cc1)n1nc(C)n2c(cc3occc32)c1=O` (configuration not stated), for which the inhibition is 9.82%.

As to `CCN(C(=O)CSc1cccc[n+]1[O-])c1ccccc1`, the inhibition was 0.91%.

Consider `CC1CCCCC12NC(=O)N(CC(=O)N1CCN(c3ccccc3)CC1)C2=O` (configuration not stated), for which the inhibition was -1.13%.

On to `CC(NC(=O)COC(=O)CCC(=O)c1ccc(Cl)cc1)c1ccccc1` (configuration not stated), for which the inhibition is 10.1%.

On to `Cc1sc(NC(=O)C2C3CCC(O3)C2C(=O)O)c(C(=O)OC(C)C)c1-c1ccc(Cl)cc1` (configuration not stated), for which the inhibition is 76% (active).

As to `COc1ccc(CN2C(CC(=O)Nc3cccnc3)c3ccc(C(F)(F)F)cc3S2(=O)=O)cc1` (configuration not stated), the inhibition was 12.3%.

With `COc1ccc(Cl)cc1NC(=O)COC(=O)c1ccc(Br)o1`, the inhibition is 5.94%.

`CC1Cc2ccccc2N1S(=O)(=O)c1cccc(C(=O)OCC(=O)N2CCOCC2)c1` (configuration not stated): the inhibition was 7.49%.

With `CC(C)(C)OC(=O)C[C@H]1C/C=C\C[C@@H](CC(=O)N[C@H](CO)Cc2ccccc2)C(=O)NC[C@@H](c2ccccc2)OC1=O`, the inhibition was 8.19%.

In the case of `C#CCOCCOCCOCCNc1nc(N2CCN(C(=O)[C@H](CO)n3cc([C@@H](N)C(C)C)nn3)CC2)nc(N2CCN(C(=O)[C@H](CCC(=O)O)n3cc([C@@H](N)[C@H](C)CC)nn3)CC2)n1`, the inhibition was 3.25%.

As to `Oc1c(Cl)cc(Cl)c(Cl)c1Cc1c(O)c(Cl)cc(Cl)c1Cl`, the inhibition was 60.5% (active).

In the case of `O=C1C(=O)N(CCN2CCOCC2)C(c2ccccn2)/C1=C(/O)c1ccc(Cl)cc1` (configuration not stated), the inhibition is 55.2% (active).

As to `CCN1/C(=C/c2ccc3ccc(C)cc3[n+]2CC)Sc2ccccc21`, the inhibition is 38.5%.

Take `COc1ccc(CN(C)C(=O)c2cc(-c3ccc(C)cc3C)nc3ccccc23)c(OC)c1OC`: the inhibition was 43.5% (active).

`O=C(N[C@H]1C/C=C\C(c2cccc(F)c2)N(Cc2ccccc2)C(=O)C1)OCC1c2ccccc2-c2ccccc21` (some centres not stated): the inhibition is 5.38%.

In the case of `O=C(CN1C(=O)/C(=C\c2ccc(C(F)(F)F)cc2)Sc2ccccc21)NCc1ccco1`, the inhibition was 38.3%.

Take `COc1ccc(S(=O)(=O)NC(C)c2ccccc2)cc1C(=O)N1CCCCC1` (configuration not stated): the inhibition is 78.9% (active).

In the case of `O=C1NC(Cc2ccc(O)cc2)c2nc3ccc(Cl)cc3c(=O)n2-c2ccccc21` (configuration not stated), the inhibition is 6.78%.

`CCCCNC(=O)CN1C(=O)NC(Cc2ccccc2)(Cc2ccccc2)C1=O`: the inhibition is 28.3%.

Regarding `COC(=O)N/N=C/c1cn(CCCOc2ccc(C)cc2)c2ccccc12`, the inhibition is 13.5%.

A word on the inhibition: it is the relative decrease from the control value, in per cent.

For the origin of these results see PubChem BioAssay AID485270 (The Scripps Research Institute Molecular Screening Center, 2010).
